These results are taken from PubChem BioAssay (NCI).

This is part of a sample that, as a whole, favours compounds with a hit. Of some 83,000 tested, about 20% had one in any assay.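 Cell lines were cultured in 96-well plates, exposed to a single compound concentration, and assessed for percent growth 48 hours later.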 Unmarked numbers belong to inactive results. The source made the active and inactive calls. The calls were made as follows: active = growth percent below 10; inactive = the rest.

Holding throughout (assay): NCI-60 one-dose screen, 48 h (100 = growth as untreated, 0 = no growth, -100 = all killed)
Common to all, as to conditions: 10 µM unless noted

For assay [1], the system named is SK-MEL-2 melanoma.
Assay [2] has as its system EKVX NSCLC.
Assay [3] relates to SN12C renal.
Assay [4] has as its system UO-31 renal.
Assay [5] relates to TK-10 renal.
The test system of assay [6] is ACHN renal.
Assay [7] deals with CAKI-1 renal.
The subject of assay [8] is A498 renal.
The subject of assay [9] is CCRF-CEM leukemia.
The subject of assay [10] is MOLT-4 leukemia.
Assay [11] relates to SR leukemia.
Assay [12] concerns OVCAR-8 ovarian.
Assay [13] relates to OVCAR-5 ovarian.
Assay [14] concerns OVCAR-4 ovarian.
The subject of assay [15] is SK-OV-3 ovarian.
Assay [16] has as its system OVCAR-3 ovarian.
Assay [17] relates to HS 578T breast.
Assay [18] concerns NCI/ADR-RES ovarian.
Assay [19] relates to IGROV1 ovarian.

`Cc1ccc(/C=N\NC(=O)c2[nH]c3ccc(F)cc3c2-c2ccccc2)cc1`: the growth in assay [1] is 23.2%; in [2] it was 38%; in assay [3] it was 41.5%; in assay [4], 32.1%; in [5] it was 72.5%; in assay [6], 38.5%. In addition, the growth was 1.21% (active) in [7]; 19% in assay [8]; 18.4% in assay [9]; 28.2% in assay [10]; 19.7% in assay [11]; 16.6% in [12]. Besides, the growth in assay [13] is 62.5%; in assay [14], 46.8%; in assay [15], 20.4%; in [16], -32.3% (active); in assay [17], 16.7%.
As to `CN1CCN(Cc2ccc(NC(=O)c3ccc(C(C)(C)C)c(C#Cc4cnc5cccnn45)c3)cc2C(F)(F)F)CC1`, the growth was 33.7% in assay [1]; -32.8% (active) in assay [2]; -67.4% (active) in [3]; -47% (active) in assay [4]; -93.8% (active) in assay [5]; -75.2% (active) in assay [6]. The growth in [7] is -45.1% (active); in assay [8], 75.5%; in assay [9], -36.7% (active); in assay [10], -57% (active); in [11] it was -49.7% (active); in assay [12] it was -30.4% (active). In addition, the growth in [13] was -25.4% (active); in [14] it was 15%; in assay [15], -56.6% (active); in assay [16], -68.5% (active); in [17], -24.8% (active); in assay [18] it was -43.5% (active).
`CN(C)CCCNc1nc2ccccc2c2c(=O)c3cc(F)ccc3sc12`: the growth in assay [1] was 87.3%; in assay [2], 66.3%; in [3] it was 61.2%; in assay [4] it was 24.9%; in [5], 59.7%; in assay [6], 21.5%. The growth in [7] was 8.81% (active); in assay [8], 26.6%; in assay [9], 10% (active); in assay [10], -11.2% (active); in assay [11], -37.9% (active); in [12], 45.3%. Further, the growth in assay [13] is 73.7%; in assay [14], 36.6%; in [15], 78.1%; in assay [19] it was 40.5%; in assay [17], 46.7%; in [18], 43%.
With `Cc1cccc(NCc2cn(-c3ccc(C(=O)O)cc3)nc2-c2ccc(C(=O)O)cc2)n1`, the growth in [1] was 120%; in [2] it was 102%; in assay [3], 101%; in [4] it was 88%; in assay [5], 102%; in assay [6], 103%. Further, the growth is 95.7% in assay [7]; 95.5% in assay [8]; 104% in assay [9]; 105% in [10]; 111% in [11]; 110% in assay [12]. For the same compound, the growth was 95.2% in assay [13]; 105% in assay [14]; 110% in assay [15]; 105% in assay [19]; 96.9% in assay [17]; 108% in assay [18].
In the case of `O=c1c2cc(F)ccc2sc2c(NCCCNCCO)nc3ccc(F)cc3c12`, the growth in assay [1] is 97.3%; in [2], 75.4%; in assay [3], 66.1%; in assay [4] it was 31.1%; in assay [5], 67.5%; in assay [6] it was 46.9%. Further, the growth in assay [7] was 27.1%; in assay [8] it was 26.9%; in [9], 15.1%; in [10], 18.8%; in assay [11], -25.8% (active); in assay [12] it was 58.5%. The growth in assay [13] is 73.7%; in [14], 41.5%; in [15], 80.4%; in assay [16] it was 30.4%; in assay [17] it was 61%; in assay [18] it was 66.5%.
For the compound `CCOC(=O)c1sc2ncc(-c3ccc(OC)cc3)n2c1C`, the growth was 103% in assay [1]; 94.8% in [2]; 92.1% in [3]; 79.3% in [4]; 156% in [5]; -100% (active) in assay [6]. Besides, the growth in assay [7] was 96.3%; in assay [8], 107%; in [9], 94.6%; in assay [10], 94.5%; in assay [11], 104%; in assay [12], 91.6%. The growth in assay [13] was 105%; in [14], 97.5%; in assay [15], 78.7%; in assay [16] it was 108%; in assay [17], 94.1%; in [18], 92.3%.
As to `COc1ccc(-c2nnc(COc3ccc(Cl)cc3Cl)o2)cc1OC`, the growth was 57.6% in assay [1]; -15.8% (active) in [2]; 12.1% in assay [3]; -36.4% (active) in assay [4]; -8.66% (active) in assay [5]; 13.7% in assay [6]. Further, the growth was 57.7% in [7]; 15.9% in assay [8]; 29.3% in assay [9]; 54.3% in [10]; 46.8% in [11]; 20.1% in assay [12]. In addition, the growth is 74.6% in assay [13]; -33.1% (active) in [14]; 37.6% in assay [15]; 1.98% (active) in assay [16]; 4.73% (active) in assay [17]; 17.5% in assay [18].
Take `COC(=O)[C@H](C)NC(=O)NC(=O)NC(=O)CI`: the growth in [1] is 87.7%; in assay [2] it was 107%; in [3], 47.1%; in assay [4], 78.3%; in assay [5], 70.6%; in assay [6], 76.7%. Besides, the growth was -61.3% (active) in assay [7]; 128% in [8]; -55.5% (active) in assay [9]; -31.7% (active) in assay [10]; -23% (active) in assay [11]; 97% in assay [12]. The growth in assay [13] is 108%; in assay [14], 64.7%; in [15] it was 107%; in [16] it was -19.2% (active); in [17], 114%; in assay [18], 89.7%.
